Consider 39 molecules from PubChem BioAssay (EPA / NIEHS).

One may read the AC50 as the concentration giving half of the maximal activity seen.

Where “and” joins values, the source holds several entries; their conditions need not be identical. Equal values may be shown once. The source holds several records for some structures; these can differ, active in one and inactive in another. Calls of active or inactive are those of the source. Rule for the calls: active = hit-call score of the fitted dose curve at least 0.9, where 1 is the maximum; inactive = score below 0.9.

This assay can be described thus: BSK_3C_TissueFactor: BioMAP Diversity Plus: 3C Assay for Tissue Factor Biomarker Activity (AID 2282997). Conditions: BioMAP 3C HUVEC, tissue factor biomarker readout; actives raise or lower the signal. The procedure:
BSK_3C is a cell-based, multiplexed-readout assay that uses umbilical vein endothelium, a human vascular primary cell, with measurements taken at 24 hours after chemical dosing in a 96-well plate.BSK_3C_TissueFactor is an assay component measured in the BSK_3C assay. It measures Tissue Factor antibody related to regulation of gene expression using ELISA technology.Data from the assay component BSK_3C_TissueFactor was analyzed into 1 assay endpoint. This assay endpoint, BSK_3C_TissueFactor, was analyzed with bidirectional fitting relative to DMSO as the negative control and baseline of activity. Using a type of binding reporter, gain or loss-of-signal activity can be used to understand changes in the signaling as they relate to the gene F3. Furthermore, this assay endpoint can be referred to as a primary readout, because this assay has produced multiple assay endpoints where this one serves a signaling function. To generalize the intended target to other relatable targets, this assay endpoint is annotated to the cytokine intended target family, where the subfamily is coagulation factor.
The levels of cell surface (or secreted, indicated by the prefix "s") biomarker endpoints were measured by ELISA. Overt cytotoxicity to cells in confluent adherent cultures (all systems other than the BT system) was assessed by measuring total protein levels using sulforhodamine B (SRB) staining in parallel cultures at the time of biomarker measurements, indicated as SRB endpoints. For proliferation assays for adherent cell types, individual cell types are cultured at sub-confluence and relative cell numbers quantified by SRB staining at time points optimized for each system (48 h: 3C and CASM3C systems; 72 h: BT and HDF3CGF systems; 96 h: SAg system). SRB was performed by staining cells with 0.1% SRB after fixation with 10% TCA and reading wells at 560 nm.Viability and proliferation of PBMC (T cells) was quantified by Alamar Blue reduction for the SAg and BT systems. For PBMC viability (referred to as PBMC Cytotoxicity within the assay endpoint names), cells were plated (75,000/well in a 96-well plate) and then chemical samples added for 1 h before addition of activators, SEB and TSST-1 (20 ng/mL final concentration each). Cells were incubated for 90 h. Then, Alamar Blue (20 uL/well) (Invitrogen, Cat DAL1100) was added for 6 h, and the plates were read with a fluorescence microplate reader at 546/580 nm (excitation/emission). For PBMC proliferation, cells were plated and activated as above but incubated for only 16 h prior to addition of Alamar Blue. Plates were read after 6 h.
Turning to `CCCCCCC=O`, the result was inactive.
For `Oc1ccccc1Cc1ccccc1O`, the result was inactive.
On the same count and under the same terms, next, `CCCCCCCCCCCC(=O)N(C)CC(=O)O`: “inactive”.
`Oc1c(Cl)cc(Cl)c(Cl)c1Cl`: the AC50 is 23.8 µM (active).
The same measure, in the same setting: to `C=CC(=O)OCCCCCCOC(=O)C=C` belongs 3.97 µM (active).
On to `Nc1nc(N)nc(-c2ccccc2)n1`, for which the result was inactive.
On the same count and under the same terms, next, `C=CCCCCCCCCC=O`: “inactive”; `CC=C(C)C(C)=O`: “inactive”.
The same measure, in the same setting: to `CCOC(=O)C1=NN(c2ccc(Cl)cc2Cl)C(C)(C(=O)OCC)C1` (stereo not given) belongs “inactive”; to `CC(Cl)COP(=O)(OCC(C)Cl)OCC(C)Cl` (stereo not given), “inactive”; to `CC(C)CCCCCOC(=O)CS`, “inactive”.
Regarding `CC/C=C\C/C=C\C/C=C\CCCCCCCC(=O)OC`, the AC50 was 13.5 µM (active).
With `CC(C)c1cccc(C(C)C)c1N`, the outcome was inactive.
As for `C=CC(=O)OCC(C)OCC(C)OCC(C)OC(=O)C=C` (stereo not given), the AC50 is 11.6 µM (active).
As for `CCCCCCCO`, the result was inactive.
On to `CCCCCCCCC(CO)CCCCCC` (stereo not given), for which the result was inactive.
In the case of `C[N+](C)(C)CCCNS(=O)(=O)C(F)(F)C(F)(F)C(F)(F)C(F)(F)C(F)(F)C(F)(F)C(F)(F)C(F)(F)F`, the result was inactive and the AC50 was 41.3 µM (active).
For `CC(c1cc(C(C)(C)C)cc(C(C)(C)C)c1O)c1cc(C(C)(C)C)cc(C(C)(C)C)c1O`, the AC50 was 0.464 µM (active).
With `Oc1ccc(/C=C/c2cc(O)cc(O)c2)cc1`, the result was inactive.
On the same count and under the same terms, next, `C1CNCCN1`: “inactive”; `Cc1ccc([N+](=O)[O-])cc1N`: “inactive”.
As for `O=C1CCCCCCCCCCCN1`, the outcome was inactive.
For `O=C(O)C(F)(F)C(F)(F)C(F)(F)C(F)(F)C(=O)O`, the result was inactive.
For the molecule `C=CC(=O)NC(C)(C)C`, the result was inactive.
Same read-out and setting: to `CC(C)C(=O)OCCc1ccccc1` belongs “inactive”; to `CC1=CC=C(C(C)C)CC1`, “inactive”; to `CCNc1nc(NC(C)(C)C)nc(OC)n1`, “inactive”.
Same read-out and setting: to `C=C(C)C(=O)OCCCCCCCCCCCC` belongs “inactive”; to `CCCCCCOC(=O)CCCCC(=O)OCCCCCC`, “inactive”.
Still for that read-out and setting: next, `CCCCC1C(=O)N(c2ccccc2)N(c2ccccc2)C1=O`: “inactive”; `CCOC(=O)/C=C\C(=O)OCC`: “inactive”; `CC(CCC(=O)O)(c1ccc(O)cc1)c1ccc(O)cc1`: “inactive”.
On to `CCCCCC1=CCCC1=O`, for which the outcome was inactive.
`C=CC(=O)OCCCCCCCC(C)C`: the half-maximal activity concentration (AC50) was 20 µM (active).
Turning to `Fc1ccc(Br)cc1`, the outcome was inactive.
On to `CCCCCCCCCCCC(C)=O`, for which the AC50 is 25.4 µM (active).
With `C=CC(=O)NCOCCCC`, the outcome was inactive.
With `COc1ccc(C(=O)/C(Br)=C\C(=O)O)cc1`, the AC50 is 11.9 µM (active) and 10.2 µM (active).
As for `Clc1cc(Cl)c(Cl)c(Cl)c1Cl`, the AC50 was 3.97 µM (active).
